± gives the standard deviation of the averaged measurements.
Columns and labels:
Assay in all cases: cell viability (% of vehicle); higher = less cytotoxic
Settings in all cases: 10 µM; 72 h
HCI01 = test system: HCI01 (cells of a triple-negative basal-like breast cancer xenograft)
HCI03 = test system: HCI03 (cells of an ER-positive luminal breast cancer xenograft)
HCI09 = test system: HCI09 (cells of a triple-negative luminal androgen receptor type breast cancer xenograft)
HCI11 = test system: HCI11 (cells of an ER-positive luminal breast cancer xenograft)
HCI13 = test system: HCI13 (cells of an ER-positive luminal breast cancer xenograft)
HCI16 = test system: HCI16 (cells of a triple-negative basal-like breast cancer xenograft)
UCD52 = test system: UCD52 (cells of a triple-negative basal-like breast cancer xenograft)
WHIM2 = test system: WHIM2 (cells of a triple-negative basal-like breast cancer xenograft)
WHIM30 = test system: WHIM30 (cells of a triple-negative basal-like breast cancer xenograft)
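Further: PDX cells carrying CMV promoter-driven luciferase, viability read as total photon flux per second by IVIS imaging following D-luciferin, vehicle control 0.1% DMSO.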

Structure (SMILES)	cell viability (HCI01)	cell viability (HCI03)	cell viability (HCI09)	cell viability (HCI11)	cell viability (HCI13)	cell viability (HCI16)	cell viability (UCD52)	cell viability (WHIM2)	cell viability (WHIM30)
CCOC(=O)C1=CC(OC(CC)CC)C(NC(C)=O)C(N)C1.O=P(O)(O)O (stereo unspecified) [Oseltamivir phosphate]	111 ± 30	126	93.5 ± 5.9	95.4	93.1 ± 9	124	105 ± 16	98.9 ± 12	113 ± 1.6
CCC(CO)NCCNC(CC)CO.Cl.Cl (stereo unspecified) [Ethambutol HCl]	98.6 ± 2.4	122	102 ± 7.8	103	146 ± 15	102	86.7 ± 3	93.4 ± 21	153 ± 7.2
O=P(O)(O)C(O)(Cn1ccnc1)P(=O)(O)O [Zoledronic Acid]	134 ± 17	135	88.4 ± 13	172	75.2 ± 8.7	94.7	60.6 ± 1.4	68.7 ± 15	107 ± 21
COc1ccc2nc(S(=O)Cc3ncc(C)c(OC)c3C)[nH]c2c1 (stereo unspecified) [Omeprazole]	127 ± 30	149	94.2 ± 5.6	102	94 ± 3.6	121	138 ± 16	99.8 ± 23	192 ± 5.1
CCC1OC(=O)C(C)C(OC2CC(C)(OC)C(O)C(C)O2)C(C)C(OC2OC(C)CC(N(C)C)C2O)C(C)(O)CC(C)C(=NOCOCCOC)C(C)C(O)C1(C)O (stereo unspecified) [Roxithromycin]	138 ± 34	147	113 ± 25	101	133 ± 12	154	103 ± 2.8	103 ± 17	188 ± 29
Cn1cnc([N+](=O)[O-])c1Sc1ncnc2nc[nH]c12 [Azathioprine]	98.2 ± 32	119	106 ± 26	87	65 ± 8.7	151	129 ± 18	71.1 ± 10	110 ± 8.8
Nc1ccc(S(=O)(=O)c2ccc(N)cc2)cc1 [Dapsone]	114 ± 18	146	111 ± 3.1	116	118 ± 22	158	116 ± 4.3	115 ± 8.2	117 ± 10
c1ccc2[nH]c(-c3cscn3)nc2c1 [Thiabendazole]	148 ± 9.3	160	82.8 ± 82	162	162 ± 8.2	119	167 ± 15	120 ± 13	102.2 ± 0.2
C[N+](C)(C)CCOC(=O)CCC(=O)OCC[N+](C)(C)C.O.O.[Cl-].[Cl-] [Succinylcholine Chloride Dihydrate]	109 ± 8	104	96.9 ± 9.6	97.2	112 ± 16	101	61.6 ± 1.2	89.3 ± 5.8	133 ± 22
C=CC(=O)N1CCCC(n2nc(-c3ccc(Oc4ccccc4)cc3)c3c(N)ncnc32)C1 (stereo unspecified)	80.2 ± 24	69	56.2 ± 21	83.8	87.9 ± 8.6	55.6	76.7 ± 4.3	70.4 ± 7.2	103 ± 9.7
S=P(N1CC1)(N1CC1)N1CC1	109 ± 26	143	104 ± 1.4	103	111.3 ± 0.35	120	96.8 ± 5.2	83.8 ± 23	119 ± 11
Cc1cn(C2C=CC(CO)O2)c(=O)[nH]c1=O (stereo unspecified) [Stavudine (d4T)]	112 ± 12	115	110 ± 14	91	82.13 ± 0.67	117	104 ± 11	95.9 ± 9.4	127 ± 5
CCCN(CCC)CCc1cccc2c1CC(=O)N2.Cl [Ropinirole HCl]	61.7 ± 39	93.8	87.9 ± 2.6	86.3	95.9 ± 8.2	102	78.9 ± 7.1	91.6 ± 38	126 ± 12
CCOC(=O)C1OC1C(=O)NC(CC(C)C)C(=O)NCCC(C)C (stereo unspecified)	108 ± 6.8	118	97.6 ± 1.9	91.9	165 ± 7.1	70.3	97.4 ± 3.2	105 ± 38	99.6 ± 12
Clc1ccc2c(c1)C(N1CCNCC1)=Nc1ccccc1O2 [Amoxapine]	96.5 ± 15	104	87.5 ± 8.7	85	88 ± 2.5	94.9	100 ± 40	91.7 ± 7.3	197 ± 18
O=c1ccc2ccccc2o1 [Coumarin]	110 ± 15	145	99.9 ± 6.8	95	102 ± 7.2	128	93.3 ± 14	113 ± 4.4	114 ± 2.5
CCN(CC)CC(=O)Nc1c(C)cccc1C [Lidocaine]	107 ± 5.8	94.4	105 ± 5.4	100	100 ± 3.6	93.9	90.9 ± 16	74.4 ± 18	122 ± 21
OCC1OC(Oc2ccc(O)cc2)C(O)C(O)C1O (stereo unspecified) [Arbutin]	107 ± 28	127	100 ± 16	89.2	96.6 ± 4.9	131	103 ± 1.1	81.9 ± 9	84.3 ± 7.3
CC(NC(=O)Cc1cc(F)cc(F)c1)C(=O)NC(C(=O)OC(C)(C)C)c1ccccc1 (stereo unspecified)	111 ± 14	115	64.1 ± 6.3	104	116 ± 9.7	130	60.1 ± 2.1	74.18 ± 0.26	123 ± 25

Source: the supplement of paper PMC6992640
